For nine molecules, growth inhibition results are on record in PubChem BioAssay (NCI).

About 79,000 compounds went through this panel and 15% of them were active in at least one assay; those are over-represented in the sample as a whole. Values without a mark were called inactive. Activity calls are given as the source filed them. No stated cut-off is given here; in the data, active means growth inhibition above about 70%; inactive means the rest.

Assay [1] is described as follows: NCI Yeast Anticancer Drug Screen. Data for the rad50 strain (AID 155).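 Further: 0% = growth of vehicle-only cultures of the same strain.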 To be noted: S. cerevisiae rad50 strain growth inhibition, active compounds read high. The essentials:
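Vehicle-treated cultures provide the reference for the growth inhibition reported for compound-exposed, repair-deficient yeast.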

Assay [2] is described as follows: NCI Yeast Anticancer Drug Screen. Data for the mec2-1 strain (AID 157). As to conditions: S. cerevisiae mec2-1 strain, active compounds read high. The essentials:
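Each compound was tested on mec2-1 yeast, a strain altered in DNA damage repair or cell cycle control. Growth inhibition is reported relative to vehicle.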

Assay [3] can be described thus: NCI Yeast Anticancer Drug Screen. Data for the sgs1 mgt1 strain (AID 161).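 Further: 0% = growth of cultures given vehicle only.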 To be noted: S. cerevisiae sgs1 mgt1 strain, active compounds read high. The method, boiled down: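 Test agents were incubated with a DNA-repair-mutant yeast strain. Growth was then read and compared against vehicle-treated controls.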
A short description of assay [4]: NCI Yeast Anticancer Drug Screen. Data for the cln2 rad14 strain (AID 165).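 Further: 0% = growth equal to vehicle treated cultures.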 To be noted: S. cerevisiae cln2 rad14 strain, active compounds read high. The method, boiled down: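 Test compounds were added to cln2 rad14 yeast cultures; inhibition of growth was then determined by comparison with vehicle treatment.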
The nature of assay [5]: NCI Yeast Anticancer Drug Screen. Data for the bub3 strain (AID 167). To be noted: S. cerevisiae bub3 mutant strain, active compounds read high. The essentials: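 Mutant yeast screening strain plus compound; vehicle-treated cultures serve as the 0% inhibition reference.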
The nature of assay [6]: NCI Yeast Anticancer Drug Screen. Data for the mlh1 rad18 strain (AID 175). To be noted: S. cerevisiae mlh1 rad18 strain growth inhibition, active compounds read high. The essentials:
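Inhibition values reflect reduced growth of mutant yeast versus vehicle-treated controls following compound exposure; the mutations affect DNA damage repair.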

Where [7] appears, read: at 5.0 µM (retest, dose inferred, filed as 0.5).
The mark [8] stands for this setting: at 50.0 µM (retest, dose inferred, filed as 5.0).

For `CS(=O)(=O)OCCCN(CCCOS(C)(=O)=O)c1ccc(C=Nc2ccc(-c3csc(COc4ccc(Br)cc4Br)n3)cc2)cc1`, the growth inhibition in assay [1] (setting [7]) is 18%; in assay [1] (setting [8]) it was 83% (active); in assay [1] (at 50.0 µM), 86.3% (active); in assay [2] (setting [7]), 6%; in assay [2] (setting [8]) it was 83% (active); in assay [2] (at 50.0 µM), 92.8% (active). The growth inhibition was 13% in assay [3] (setting [7]); 82% (active) in assay [3] (setting [8]); 90% (active) in assay [3] (at 50.0 µM); 0% in assay [4] (setting [7]); 83% (active) in assay [4] (setting [8]); 85.8% (active) in assay [4] (at 50.0 µM). Also, the growth inhibition was 5% in assay [5] (setting [7]); 90% (active) in assay [5] (setting [8]); 89.2% (active) in assay [5] (at 50.0 µM); 17% in assay [6] (setting [7]); 85% (active) in assay [6] (setting [8]); 90.7% (active) in assay [6] (at 50.0 µM).
As to `CC1C=C(COC(=O)Nc2ccccc2)ON1c1ccccc1` (configuration not stated), the growth inhibition is -2% in assay [1] (setting [7]); 97% (active) in assay [1] (setting [8]); 98.2% (active) in assay [1] (at 50.0 µM); -3% in assay [2] (setting [7]); 96% (active) in assay [2] (setting [8]); 98% (active) in assay [2] (at 50.0 µM). The growth inhibition is -2% in assay [3] (setting [7]); 97% (active) in assay [3] (setting [8]); 98.2% (active) in assay [3] (at 50.0 µM); -4% in assay [4] (setting [7]); 95% (active) in assay [4] (setting [8]); 98.3% (active) in assay [4] (at 50.0 µM). Moreover, the growth inhibition in assay [5] (setting [7]) was -8%; in assay [5] (setting [8]), 93% (active); in assay [5] (at 50.0 µM), 98.5% (active); in assay [6] (setting [7]), -1%; in assay [6] (setting [8]), 97% (active); in assay [6] (at 50.0 µM), 97.8% (active).
Regarding `CC(=O)N=C1N(/C=C2\C(=O)Oc3ccccc3C2=O)C(=O)/C(=C/c2ccco2)N1C`, the growth inhibition in assay [1] (setting [7]) is -12%; in assay [1] (setting [8]) it was 84% (active); in assay [1] (at 50.0 µM) it was 97.6% (active); in assay [2] (setting [7]), 3%; in assay [2] (setting [8]) it was 74% (active); in assay [2] (at 50.0 µM) it was 97.1% (active). Besides, the growth inhibition in assay [3] (setting [7]) was -6%; in assay [3] (setting [8]), 65%; in assay [3] (at 50.0 µM) it was 96.2% (active); in assay [4] (setting [7]), -7%; in assay [4] (setting [8]) it was 24%; in assay [4] (at 50.0 µM) it was 91% (active). Moreover, the growth inhibition was -22% in assay [5] (setting [7]); 76% (active) in assay [5] (setting [8]); 97.7% (active) in assay [5] (at 50.0 µM); -17% in assay [6] (setting [7]); 61% in assay [6] (setting [8]); 98.7% (active) in assay [6] (at 50.0 µM).
Turning to `O=C(CNC(=O)c1ccccc1)NNc1ccccc1`, the growth inhibition was 16% in assay [1] (setting [7]); 62% in assay [1] (setting [8]); 86.7% (active) in assay [1] (at 50.0 µM); 4% in assay [2] (setting [7]); 65% in assay [2] (setting [8]); 71.2% (active) in assay [2] (at 50.0 µM). Also, the growth inhibition in assay [3] (setting [7]) is 8%; in assay [3] (setting [8]), 67%; in assay [3] (at 50.0 µM), 32.8%; in assay [4] (setting [7]) it was 3%; in assay [4] (setting [8]), 68%; in assay [4] (at 50.0 µM), 48.8%. The growth inhibition in assay [5] (setting [7]) is 7%; in assay [5] (setting [8]), 89% (active); in assay [5] (at 50.0 µM), 32.5%; in assay [6] (setting [7]) it was 30%; in assay [6] (setting [8]), 93% (active); in assay [6] (at 50.0 µM), 86.9% (active).
As for `COC1=CC(=O)c2c(O)c3c(c(O)c2C1=O)C[C@](C)(O)C[C@@H]3O`, the growth inhibition in assay [1] (setting [7]) was 27%; in assay [1] (setting [8]), 93% (active); in assay [1] (at 50.0 µM), 84.7% (active); in assay [2] (setting [7]) it was 14%; in assay [2] (setting [8]), 94% (active); in assay [2] (at 50.0 µM), 79.8% (active). Besides, the growth inhibition was 12% in assay [3] (setting [7]); 91% (active) in assay [3] (setting [8]); 85.6% (active) in assay [3] (at 50.0 µM); 0% in assay [4] (setting [7]); 29% in assay [4] (setting [8]); 47.7% in assay [4] (at 50.0 µM). Further, the growth inhibition in assay [5] (setting [7]) was 36%; in assay [5] (setting [8]), 93% (active); in assay [5] (at 50.0 µM), 83.8% (active); in assay [6] (setting [7]), 33%; in assay [6] (setting [8]) it was 96% (active); in assay [6] (at 50.0 µM) it was 84.5% (active).
For `Cc1c(CCl)c(=O)oc2c(C)c3occ(CCl)c(=O)c3cc12`, the growth inhibition in assay [1] (setting [7]) was 6%; in assay [1] (setting [8]), 12%; in assay [1] (at 50.0 µM), 80.1% (active); in assay [2] (setting [7]), 20%; in assay [2] (setting [8]), 31%; in assay [2] (at 50.0 µM), 82.5% (active). Also, the growth inhibition was 17% in assay [3] (setting [7]); 42% in assay [3] (setting [8]); 84.5% (active) in assay [3] (at 50.0 µM); 41% in assay [4] (setting [7]); 60% in assay [4] (setting [8]); 85.4% (active) in assay [4] (at 50.0 µM). The growth inhibition is 28% in assay [5] (setting [7]); 57% in assay [5] (setting [8]); 87.5% (active) in assay [5] (at 50.0 µM); 29% in assay [6] (setting [7]); 67% in assay [6] (setting [8]); 77.7% (active) in assay [6] (at 50.0 µM).
As to `Cc1ccc2c(c1)CC1(C2)Cc2ccc(C)cc2C1=O` (configuration not stated), the growth inhibition in assay [1] (setting [7]) was 6%; in assay [1] (setting [8]) it was 73% (active); in assay [1] (at 50.0 µM), 25.4%; in assay [2] (setting [7]) it was -20%; in assay [2] (setting [8]), 85% (active); in assay [2] (at 50.0 µM) it was 17.6%. The growth inhibition is -28% in assay [3] (setting [7]); 75% (active) in assay [3] (setting [8]); 54.3% in assay [3] (at 50.0 µM); 29% in assay [4] (setting [7]); 39% in assay [4] (setting [8]); 21.4% in assay [4] (at 50.0 µM). In addition, the growth inhibition was -5% in assay [5] (setting [7]); 88% (active) in assay [5] (setting [8]); 64.8% in assay [5] (at 50.0 µM); 5% in assay [6] (setting [7]); 65% in assay [6] (setting [8]); 44.1% in assay [6] (at 50.0 µM).
For the molecule `Cc1cc(N)c2ccccc2[n+]1CCCCCCCCCC[n+]1c(C)cc(N)c2ccccc21`, the growth inhibition is 42% in assay [1] (setting [7]); 98% (active) in assay [1] (setting [8]); 89.3% (active) in assay [1] (at 50.0 µM); 47% in assay [2] (setting [7]); 95% (active) in assay [2] (setting [8]); 92.8% (active) in assay [2] (at 50.0 µM). Further, the growth inhibition in assay [3] (setting [7]) is 98% (active); in assay [3] (setting [8]), 96% (active); in assay [3] (at 50.0 µM) it was 92.3% (active); in assay [4] (setting [7]), 90% (active); in assay [4] (setting [8]), 99% (active); in assay [4] (at 50.0 µM), 91% (active). Further, the growth inhibition in assay [5] (setting [7]) is 97% (active); in assay [5] (setting [8]) it was 98% (active); in assay [5] (at 50.0 µM), 91% (active); in assay [6] (setting [7]), 51%; in assay [6] (setting [8]) it was 97% (active); in assay [6] (at 50.0 µM), 81.3% (active).
Regarding `CC1CN(CC(O)c2ccc(Br)cc2)CC(C)O1` (configuration not stated), the growth inhibition in assay [1] (setting [7]) was 13%; in assay [1] (setting [8]), 30%; in assay [1] (at 50.0 µM) it was 58.5%; in assay [2] (setting [7]), 6%; in assay [2] (setting [8]) it was 28%; in assay [2] (at 50.0 µM) it was 34.2%. Also, the growth inhibition is 8% in assay [3] (setting [7]); 56% in assay [3] (setting [8]); 66.5% in assay [3] (at 50.0 µM); 8% in assay [4] (setting [7]); 46% in assay [4] (setting [8]); 68.7% in assay [4] (at 50.0 µM). The growth inhibition is 12% in assay [5] (setting [7]); 48% in assay [5] (setting [8]); 54.6% in assay [5] (at 50.0 µM); 29% in assay [6] (setting [7]); 61% in assay [6] (setting [8]); 41.8% in assay [6] (at 50.0 µM).
